# Assay results published in PubChem BioAssay AID651791 (National Center for Advancing Translational Sciences (NCATS), 2012).
# Inconclusive results are not listed. Activity calls are given as the source filed them. Calls come from the whole dose curve; as a rule, active = well fitted inhibition curve with a large enough effect; inconclusive = small, poorly fitted or top-dose-only effect; inactive = no such curve, though single readings can be large or run the other way.
# Assay: InCell qHTS Assay for Inhibitors of the mTORC1 Signaling Pathway in MEF (Tsc2-/-, p53-/-) Cells: Hit Validation;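 note: phospho-S6 Ser235/236 signal normalized to propidium iodide cell count per well; nearly all actives have a fitted effect of over 75% in size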
# Conditions: phospho-rpS6 immunofluorescence, 24 h; activity change, negative = inhibition: at 38.3 µM (top of the series)
# Potency is the fitted concentration of half-maximal effect.
Structure (SMILES),"activity change, negative = inhibition [%]",Potency
Cc1ccccc1CN1C(=O)C(O)(CC(=O)c2cccc(Br)c2)c2ccccc21 (configuration not stated),-100,
Cc1ccc(-c2csc(-c3cc4c([nH]c3=O)CC(c3ccccc3)CC4=O)n2)cc1 (configuration not stated),-100,
O=C(NC1CCN(Cc2ccccc2)CC1)c1ccc(Cn2c(=O)c3ccccc3n(Cc3ccc(F)cc3)c2=O)cc1,-100,
O=C(CCCn1ccc2cc(S(=O)(=O)N3CCCC3)ccc21)NCc1ccc(Cl)cc1,-100,
CCN(C(=O)C(NS(=O)(=O)c1ccc(Br)s1)c1ccccc1)c1ccc(C)c(C)c1 (configuration not stated),-15.2,
CCN(Cc1nc(-c2ccc(OC)cc2)oc1C)S(=O)(=O)c1ccc(Cl)cc1,-100,
COc1cc2nc(Nc3ccc(C)c(C)c3)nc(N)c2cc1OC,-100,
Cc1cccc(NC(=O)c2c(N)sc3c2CCC(C)C3)c1 (configuration not stated),-100,
COc1ccccc1C(=O)Nc1ccc(-c2cc(C(F)(F)F)nn2-c2ccccc2)cc1,-100,
CCc1ccc(CNc2ncc(-c3cccc(OC)c3)n2C)cc1,-100,
COc1cc(-c2ccno2)ccc1S(=O)(=O)N1CCN(c2cc(C)ccc2C)CC1,-100,
COc1ccc(S(=O)(=O)Nc2ccc3oc4c(c3c2)CCCC4)cc1,-100,
CCCCNC(=O)c1ccc2c(c1)N=C(CC)c1ccccc1S2,-16,
Cc1cccc(CN2CCc3nc(N4CCN(c5ccccn5)CC4)ncc3C2)c1,-100,
O=C(COc1ccc(F)cc1)Nc1ccc(Cl)c(-c2nc3ccccc3[nH]2)c1,-100,
CCN(c1ccccc1)S(=O)(=O)c1cc(C(=O)Nc2ccc(Br)cc2)ccc1F,-100,
CCOc1ccc(NC(=O)CSc2oc(-c3ccc(F)cc3)nc2S(=O)(=O)c2ccc(C)cc2)cc1,,4.65 µM (active)
FC(F)(F)c1cccc(Nc2c3c(nc4ccc(Cl)cc24)CCC3)c1,-100,
Cc1nc2nncn2c(NCc2ccc(F)cc2)c1C,-100,

Structure (SMILES),"activity change, negative = inhibition [%]",Potency
COc1ccc(C)cc1NC(=O)CSc1ccc(-c2ccccn2)nn1,-100,
COc1ccc2cc(CNc3ccccc3)c(=O)n(CC(=O)Nc3ccc(C)cc3C)c2c1,-13.3,
COc1ccc(NC(=O)Cn2c(=O)n(-c3ccccc3)c(=O)c3ccc(C(=O)NCc4ccc5c(c4)OCO5)cc32)cc1,-21.2,
COc1ccc2c(c1)CCc1c(C(=O)Nc3c(C)nn(Cc4ccc(Cl)cc4)c3C)noc1-2,-100,
CCc1nnc(NC(=O)c2nc(S(=O)(=O)Cc3cccc(C)c3)ncc2Cl)s1,,4.14 µM (active)
Cc1nn(CCCC(=O)NCc2ccccc2)c(=O)c2c1sc1ccccc12,-100,
Brc1ccc(Nc2c3c(nc4nncn24)CCC3)cc1,-100,
CCS(=O)(=O)c1ncc(Cl)c(C(=O)N(Cc2ccccc2)Cc2ccco2)n1,,3.69 µM (active)
O=c1c(-c2cc(-c3ccc(F)cc3)nc3c2COc2ccc(Cl)cc2-3)coc2ccc(F)cc12,-100,
CCOc1cc(C(=O)Nc2ccc(-c3cn4cccnc4n3)cc2)cc(OCC)c1OCC,-100,
Cc1ccccc1CS(=O)(=O)c1ncc(Cl)c(C(=O)Nc2nnc(C(C)C)s2)n1,,18.5 µM (active)
COC(=O)c1ccc(NC(=O)c2nc(-c3ccc(Cl)cc3)n3c2CCCCC3)cc1,-100,
COc1ccc(-c2nc(C)c(CCNC(=O)c3ccccc3Br)s2)cc1OC,-100,
O=C(c1ccco1)n1nc(-c2ccc(Cl)cc2)nc1NCc1ccccc1,-100,
COc1ccc(OCC(O)Cn2c(=N)n(CCN3CCCCC3)c3ccccc32)cc1 (configuration not stated),-100,
COc1ccc(C)cc1NC(=O)CCNS(=O)(=O)c1cccc2nonc12,-100,
CCOc1ccccc1NC(=O)Cn1nnc(C(=O)NCc2cccs2)c1N,-100,
CCc1ccc(CN(Cc2ccco2)C(=O)c2cc(-c3ccc(C)c(F)c3)on2)cc1,-100,
